Experimental data from paper PMC13083723 (Patterns, 2026).
Hit rate of the full screen: of about 5,400 compounds, about 190 (3.5%) showed an effect of 50% or more. This is one part of a sample in which strong results are shown more often than they occur. Positions of bridges follow the written chain, without caps; N, C: chain ends. Non-standard residues stand in square brackets, D forms with d. Residues, ends and D or L forms follow the SMILES beside them. *: point of attachment. Heptanoyl(5-Me) = CCC(C)CCCC(=O)*; Dab = NCC[C@H](N)C(=O)O

The compounds below were run on Vero-E6 (assay: primary screen, phospholipidosis by LipidTOX staining; higher = more effect of the substance). Settings: 10 µM.
Method in brief: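 Single-concentration screen at 10 μM, with DMSO 0.1 v/v % and amiodarone 10 μM as controls. Read-out is LipidTOX Red phospholipid staining, which tolerates aldehyde fixation, in Vero-E6 cells.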
Compound `C[C@]12CCC(=O)C=C1C=CC1C2CC[C@@]2(C)C1CC[C@@]2(O)CCC(=O)[O-]` (some centres unmarked) has a result_ITMP of -3.36%.
Compound `C[C@H]1[C@H](OC(=O)CCC(=O)O)O[C@@H]2O[C@@]3(C)CC[C@H]4[C@H](C)CC[C@@H]1[C@@]24OO3` has a result_ITMP of 7.77%.
`CC[C@]1(O)C[C@H]2C[N@](CCc3c([nH]c4ccccc34)[C@@](C(=O)OC)(c3cc4c(cc3OC)N(C)[C@H]3[C@@](O)(C(N)=O)[C@H](O)[C@]5(CC)C=CCN6CC[C@]43[C@@H]65)C2)C1` gave a result_ITMP of 9.74%.
Compound `CC(C)(C)C(=O)OCOC(=O)C1N2C(=O)CC2S(=O)(=O)C1(C)C` (centres unmarked) has a result_ITMP of 3.85%.
`CCCCCCCCCC(=O)O[C@H]1CC[C@H]2[C@@H]3CCC4=CC(=O)CC[C@@H]4[C@H]3CC[C@]12C` gave a result_ITMP of -0.22%.
In the case of `COc1cc2c(NC3CCN(C(C)C)CC3)nc(C3CCCCC3)nc2cc1OCCCN1CCCC1`, the result_ITMP is reported as 60.7%.
With `CSc1ccc2c(c1)C(N1CCN(C)CC1)Cc1ccccc1S2` (centres unmarked) the result_ITMP was 79.9%.
Work on `COc1cc(OC)cc(N(CCNC(C)C)c2ccc3ncc(-c4cnn(C)c4)nc3c2)c1` yielded a result_ITMP of 55.2%.
With `CC(=O)c1ccc2c(c1)N(CCCN1CCN(CCO)CC1)c1ccccc1S2` the result_ITMP was 74.4%.
Work on `CCN1/C(=C/C(C)=O)Sc2ccc(OC)cc21` yielded a result_ITMP of -4.89%.
For `COc1cc(C)c2c(Oc3cccc(C(F)(F)F)c3)c(OC)cc(NC(C)CCCN)c2n1` (centres unmarked), the result_ITMP was 51.6%.
`CC[C@]1(O)C[C@@H]2C[N@@](CCc3c([nH]c4ccccc34)[C@@](C(=O)OC)(c3cc4c(cc3OC)N(C=O)[C@H]3[C@@](O)(C(=O)OC)[C@H](OC(C)=O)[C@]5(CC)C=CCN6CC[C@]43[C@@H]65)C2)C1` gave a result_ITMP of 1.05%.
In the case of `COc1cc(N2CCC(N)CC2)ccc1Nc1ncc(Cl)c(-c2c[nH]c3ccccc23)n1`, the result_ITMP is reported as 15.8%.
For `Cc1ccc(C(=O)Nc2ccc(S(=O)(=O)[O-])c3cc(S(=O)(=O)[O-])cc(S(=O)(=O)[O-])c23)cc1NC(=O)c1cccc(NC(=O)Nc2cccc(C(=O)Nc3cc(C(=O)Nc4ccc(S(=O)(=O)[O-])c5cc(S(=O)(=O)[O-])cc(S(=O)(=O)[O-])c45)ccc3C)c2)c1`, the result_ITMP was -3.34%.
`COc1ccc(-c2ccc3c(N4CCOCC4)nc(N4C[C@@H](C)O[C@@H](C)C4)nc3n2)cc1CO` showed a result_ITMP of 1.47%.
`O=C(CCCN1CCC2(CC1)C(=O)N(Cc1cccc(F)c1)CN2c1ccccc1)c1ccc(F)cc1` showed a result_ITMP of 89%.
With `CO[C@H]1CC[C@H](N(c2cc(C3=CCCCC3)sc2C(=O)[O-])C(=O)[C@H]2CC[C@H](C)CC2)CC1` the result_ITMP was -0.87%.
Compound `CC(C)(C)c1ccc(C(O)CCCN2CCC(C(O)(c3ccccc3)c3ccccc3)CC2)cc1` (centres unmarked) has a result_ITMP of -4.73%.
With `NC(N)=NCCC[C@@H](N)C(=O)N[C@@H](CCCN=C(N)N)C(=O)N1CCC[C@H]1C(=O)N1C[C@H](O)C[C@H]1C(=O)NCC(=O)N[C@@H](Cc1cccs1)C(=O)N[C@@H](CO)C(=O)N1Cc2ccccc2C[C@@H]1C(=O)N1[C@H](C(=O)N[C@@H](CCCN=C(N)N)C(=O)O)C[C@@H]2CCCC[C@@H]21` the result_ITMP was -1.28%.
`Cc1ccc(C(=O)C(C)CN2CCCCC2)cc1` (centres unmarked) showed a result_ITMP of -4.52%.
`CN1CCN(CCCN2c3ccccc3Sc3ccc(Cl)cc32)CC1` gave a result_ITMP of 38.9%.
Work on `CC(=O)O.CC(=O)O.N.NC1CCCCC1.[Cl][Pt][Cl]` yielded a result_ITMP of -1.8%.
`COc1ccc2cccc(N3CCN(CCNC(=O)c4ccc(F)cc4)CC3)c2c1` was tested, and the result_ITMP was 14%.
For `C=C1/C(=C\C=C2/CCC[C@]3(C)[C@@H]([C@H](C)CCCC(C)(C)O)CC[C@@H]23)C[C@@H](O)C[C@@H]1O`, the result_ITMP was -1.95%.
Compound `C[C@H]1[C@H](C)CC[C@]2(C(=O)O)CC[C@]3(C)C(=CC[C@@H]4[C@@]5(C)C[C@@H](O)[C@H](O)[C@@](C)(CO)[C@@H]5CC[C@]43C)[C@H]12` has a result_ITMP of -2.77%.
For `C[C@H](NC(=O)[C@@H](Cc1c[nH]c2ccccc12)NC(=O)[C@@H](N)Cc1cnc[nH]1)C(=O)N[C@@H](Cc1c[nH]c2ccccc12)C(=O)N[C@H](Cc1ccccc1)C(=O)N[C@@H](CCCCN)C(N)=O` (H-H[dW]AW[dF]K-NH2), the result_ITMP was -2.53%.
Work on `Cc1onc(-c2c(F)cccc2Cl)c1C(=O)N[C@@H]1C(=O)N2[C@@H]1SC(C)(C)[C@@H]2C(=O)[O-]` yielded a result_ITMP of -6.63%.
Work on `CC[C@]12C=CCN3CC[C@@]4(c5cc([C@@]6(C(=O)OC)C[C@H]7C[C@@H](C(C)(F)F)CN(Cc8c6[nH]c6ccccc86)C7)c(OC)cc5N(C)[C@H]4[C@@](O)(C(=O)OC)[C@@H]1OC(C)=O)[C@@H]32` yielded a result_ITMP of 49.7%.
With `C[C@@]1(O)[C@H](O)[C@@H](CO)O[C@H]1n1cnc2c(O)nc(N)nc21` the result_ITMP was 7.18%.
In the case of `CNCC/C=C/c1cccnc1`, the result_ITMP is reported as -4.64%.
`CO[C@@]1(NC(=O)Cc2cccs2)C(=O)N2C(C(=O)[O-])=C(COC(N)=O)CS[C@@H]21` showed a result_ITMP of -2.27%.
Work on `N[C@@]1(C(=O)O)CC[C@H](C(=O)O)C1.N[C@]1(C(=O)O)CC[C@@H](C(=O)O)C1` yielded a result_ITMP of -0.35%.
Compound `COc1ccccc1N1CCN(CCCCN2C(=O)c3ccccc3C2=O)CC1` has a result_ITMP of -0.85%.
Work on `CC(C)NC[C@@H](O)COc1cccc2ccccc12` [R4A_0000150_002 / SPE_K13994703] yielded a result_ITMP of 20.2%.
For `O=C([O-])CCC(=O)OC[C@H](NC(=O)C(Cl)Cl)C(O)c1ccc([N+](=O)[O-])cc1` (some centres unmarked), the result_ITMP was 1.81%.
Work on `Cc1cccc(C)c1NC(=O)CN1CCN(CCCC(c2ccc(F)cc2)c2ccc(F)cc2)CC1` yielded a result_ITMP of 52.6%.
For `COc1ccc2c3c([nH]c2c1)[C@H](CC(C)C)N1C(=O)[C@H](CCC(=O)OC(C)(C)C)NC(=O)[C@@H]1C3`, the result_ITMP was -1.42%.
`O=C([O-])Cc1ccccc1Nc1c(Cl)cccc1Cl` gave a result_ITMP of -2.2%.
In the case of `NC(N)=NCCNS(=O)(=O)c1cccc2cnccc12`, the result_ITMP is reported as -3.17%.
For `Nc1nc(=O)c2c(CCc3ccc(C(=O)N[C@@H](CCC(=O)[O-])C(=O)[O-])cc3)c[nH]c2[nH]1`, the result_ITMP was -3.84%.
Work on `COCc1nc2c(=O)n(C)c(=O)n(CC(C)C)c2[nH]1` yielded a result_ITMP of -0.95%.
Compound `CC(N)Cc1cccc(O)c1` (centres unmarked) has a result_ITMP of -6.46%.
`CC(C)c1cc2c(cc1S(=O)(=O)O)[C@@]1(C)CCC[C@@](C)(C(=O)O)[C@@H]1CC2` gave a result_ITMP of -4.65%.
`Cc1ccc2nc(N)nc(O)c2c1Sc1ccncc1` showed a result_ITMP of 3.27%.
Work on `COc1ccc2[nH]cc(C3=CCNCC3)c2c1` yielded a result_ITMP of -0.41%.
`O=C(NCCN1CCC2(CC1)C(=O)NCN2c1cccc(F)c1)c1ccc(F)c(F)c1` was tested, and the result_ITMP was 60.1%.
With `CN1C/C=C/CCOc2cccc(c2)-c2ccnc(n2)Nc2cccc(c2)C1` the result_ITMP was -2.04%.
In the case of `COc1cc(NC(=O)c2ccc(-c3ccc(Cl)cc3)o2)cc(OC)c1`, the result_ITMP is reported as 2.29%.
Compound `CCCCc1oc2ccc(NS(C)(=O)=O)cc2c1C(=O)c1ccc(OCCCN(CCCC)CCCC)cc1` has a result_ITMP of 74.9%.
Work on `CCC1=C[C@@H]2C[N@](C1)Cc1c([nH]c3ccccc13)[C@@](C(=O)OC)(c1cc3c(cc1OC)N(C)[C@H]1[C@@](O)(C(=O)OC)[C@H](OC(C)=O)[C@]4(CC)C=CCN5CC[C@]31[C@@H]54)C2` yielded a result_ITMP of 7.31%.
For `COc1cc2c3cc1Oc1cc(ccc1O)C[C@@H]1c4c(cc(OC)c(O)c4Oc4ccc(cc4)C[C@@H]3N(C)CC2)CC[N+]1(C)C`, the result_ITMP was -3.39%.
`CCN(CC)CCO[C@H]1CC[C@@]2(C)C(=CC[C@@H]3[C@@H]2CC[C@]2(C)C(=O)CC[C@@H]32)C1` was tested, and the result_ITMP was 61%.
In the case of `CCC(C)CCCC(=O)N[C@@H](CCN)C(=O)N[C@H](C(=O)N[C@@H](CCN)C(=O)N[C@H]1CCNC(=O)[C@H]([C@@H](C)O)NC(=O)[C@H](CCN)NC(=O)[C@H](CCN)NC(=O)[C@H](CC(C)C)NC(=O)[C@@H](CC(C)C)NC(=O)[C@H](CCN)NC1=O)[C@@H](C)O` (stereo partly drawn) [R4A_0005175_001 / SPE_A18924964] ({Heptanoyl(5-Me)}-[Dab]T[Dab][Dab][Dab][dL]L[Dab][Dab]T; lactam 4-C), the result_ITMP is reported as -1.3%.
Compound `C=C1CC[C@H](O)C/C1=C/C=C1\CCC[C@]2(C)[C@@H]([C@H](C)CCCC(C)(C)O)CC[C@@H]12` has a result_ITMP of -0.38%.
With `NC(=O)OC[C@@H]1[C@H](NC(=O)/C(=N\OCC(=O)[O-])c2csc(N)n2)C(=O)N1S(=O)(=O)[O-]` the result_ITMP was 0.72%.
In the case of `C[C@]12CCC(=O)C=C1CCC1C2CC[C@@]2(C)C1CC[C@@H]2O` (some centres unmarked), the result_ITMP is reported as 2.46%.
`Cn1cc(/C=C2/C(=O)Nc3cccnc32)c2ccccc21` gave a result_ITMP of 2.75%.
Compound `NC(N)=N/C(N)=N/CCc1ccccc1` has a result_ITMP of -1.11%.
With `COc1cccc(CCc2ccccc2OCC[C@@H]2C[C@@H](O)CN2C)c1` the result_ITMP was 90.4%.
Work on `COc1cc2c(NC3CCN(C(C)C)CC3)nc(N3CCC(F)(F)CC3)nc2cc1OCCCN1CCCC1` yielded a result_ITMP of 8.94%.
For `CC(C)[C@@H](C)/C=C/[C@@H](C)[C@H]1CC[C@H]2C3=CC=C4C[C@@H](O)CC[C@]4(C)[C@H]3CC[C@]12C`, the result_ITMP was -5.48%.
With `Cc1ncc(COP(=O)([O-])O)c(CN(CCN(CC(=O)[O-])Cc2c(COP(=O)(O)O)cnc(C)c2[O-])CC(=O)[O-])c1[O-].[Mn+2]` the result_ITMP was -10.5%.
Work on `C[C@H](NC(=O)CCc1nc2ccccc2c(=O)[nH]1)c1ccccc1` [R4A_0003503_001 / SPE_K24283677] yielded a result_ITMP of -1.61%.
`CO[C@@]12[C@@H]3NC3CN1C1=C(C(=O)C(N)=C(C)C1=O)[C@@H]2COC(N)=O` (some centres unmarked) gave a result_ITMP of 0.39%.
`O=C(O[C@H]1C[C@H]2CC[C@@H](C1)[N+]21CCCC1)C(O)(c1ccccc1)c1ccccc1` gave a result_ITMP of -3.78%.
`Cc1ccc(C(=O)N(CCCN)[C@@H](c2nc3cc(Cl)ccc3c(=O)n2Cc2ccccc2)C(C)C)cc1` gave a result_ITMP of 75.7%.
For `C[C@@H]1CN(CC(=O)Nc2ccc3c(c2)Cc2cccc(-c4cc(=O)cc(N5CCOCC5)o4)c2S3)C[C@H](C)O1`, the result_ITMP was 4.24%.
With `C[C@@H]1CN(Cc2ccc(F)cc2)[C@@H](C)CN1C(=O)c1cc2c(C(=O)C(=O)N(C)C)cn(C)c2cc1Cl` the result_ITMP was -5.07%.
Work on `O=C([O-])c1cc(/N=N/c2ccc(O)c(C(=O)[O-])c2)ccc1O` yielded a result_ITMP of -2.29%.
`COC(=O)[C@]12CCC(C)(C)C[C@H]1[C@H]1C(=O)C=C3[C@@]4(C)C=C(C#N)C(=O)C(C)(C)[C@@H]4CC[C@@]3(C)[C@]1(C)CC2` showed a result_ITMP of -10.9%.
Work on `CC(C)[C@@H]1C(=O)N(S(C)(=O)=O)[C@@H]2CCN(C(=O)/C=C/CN3CCCCC3)[C@H]21` yielded a result_ITMP of 0.42%.
For `CN(C)CCCCC(=O)Nc1ccc(NC(=S)NC(=O)c2ccc(C(C)(C)C)cc2)cc1`, the result_ITMP was 147%.
`NC(=O)C1CCCc2c1[nH]c1ccc(Cl)cc21` (centres unmarked) was tested, and the result_ITMP was -0.07%.
`COc1c(C)c(C(=O)c2ccc(N)c(C(=O)[O-])c2)n2ccccc12` gave a result_ITMP of -3.94%.
